# Results filed as inconclusive are left out. Values without a mark were called inactive. Activity calls are given as the source filed them. The call rests on the fitted dose curve; in most records, active means well fitted cell-killing curve with a large enough effect; inconclusive means small, poorly fitted or top-dose-only effect, or effect the other way; inactive means no such curve, though single readings can be large or run the other way.
# Key:
# [1] = Quantitative High-Throughput drug screen in 47 multiple myeloma cell lines against the NCATS MIPE library collection: OCIMY7_PLB cell viability assay (AID 1918987); conditions: OCI-MY7 myeloma viability, CellTiter-Glo ATP, 48 h; viability (% of DMSO): at 45.8 µM (top of the series); further: nearly all actives have a fitted effect of over 65% in size
# Summary of the method: (§1)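 Myeloma cells (500/well) treated with MIPE 4.0 compounds for 48 h at 37 °C, 5% CO2. Viability read as ATP via CellTiter-Glo luminescence after 5 min at RT; DMSO-only wells = 100%, media-only = 0% viability.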
# [2] = Quantitative High-Throughput drug screen in 47 multiple myeloma cell lines against the NCATS MIPE library collection: OPM1_PLB cell viability assay (AID 1918989); further: nearly all actives have a fitted effect of over 40% in size
# Summary of the method: as §1
# [3] = Quantitative High-Throughput drug screen in 47 multiple myeloma cell lines against the NCATS MIPE library collection: U266_ATCC cell viability assay (AID 1919864); further: nearly all actives have a fitted effect of over 35% in size
# Summary of the method: as §1
# [4] = Quantitative High-Throughput drug screen in 47 multiple myeloma cell lines against the NCATS MIPE library collection: XG6_PLB cell viability assay (AID 1919865); further: nearly all actives have a fitted effect of over 40% in size
# Summary of the method: as §1
# [5] = Quantitative High-Throughput drug screen in 47 multiple myeloma cell lines against the NCATS MIPE library collection: XG1_PLB cell viability assay (AID 1919866); further: nearly all actives have a fitted effect of over 35% in size
# Summary of the method: as §1
# [6] = Quantitative High-Throughput drug screen in 47 multiple myeloma cell lines against the NCATS MIPE library collection: VP6_DJ cell viability assay (AID 1919867); further: nearly all actives have a fitted effect of over 40% in size
# Summary of the method: as §1
# [7] = Quantitative High-Throughput drug screen in 47 multiple myeloma cell lines against the NCATS MIPE library collection: UTMC2_PLB cell viability assay (AID 1919868); conditions: CellTiter-Glo ATP luminescence, 48 h; viability (% of DMSO control): at 45.8 µM (top of the series); further: nearly all actives have a fitted effect of over 55% in size
# Summary of the method: as §1
# [8] = Quantitative High-Throughput drug screen in 47 multiple myeloma cell lines against the NCATS MIPE library collection: PE2_PLB cell viability assay (AID 1919869); further: nearly all actives have a fitted effect of over 35% in size
# Summary of the method: as §1
# [9] = Quantitative High-Throughput drug screen in 47 multiple myeloma cell lines against the NCATS MIPE library collection: SKMM1_PLB cell viability assay (AID 1919863); conditions: SKMM1 myeloma viability, CellTiter-Glo ATP, 48 h; viability: hits give low values; further: nearly all actives have a fitted effect of over 35% in size
# Summary of the method: as §1
# Potency means the concentration at half of the fitted maximal effect.
Compound,Potency [1],Potency [2],Potency [3],Potency [4],Potency [5],Potency [6],Potency [7],Potency [8],Potency [9]
COc1cc(CNC(=O)CCCCC=CC(C)C)ccc1O,14.8 µM (active),inactive,inactive,13.2 µM (active),inactive,inactive,–,–,–
Nc1ncnc2c1c(-c1cccc(OCc3ccccc3)c1)cn2C1CC(CN2CCC2)C1 (stereo unspecified),0.296 µM (active),16.6 µM (active),16.6 µM (active),14.8 µM (active),23.5 µM (active),1.66 µM (active),0.166 µM (active),6.62 µM (active),–
CN[C@@H]1[C@@H](O)[C@@H](O[C@@H]2[C@@H](O)[C@H](O[C@H]3O[C@H](CN)[C@@H](O)[C@H](O)[C@@H]3O)[C@@H](N)C[C@@H]2NC(=O)[C@@H](O)CN)OC[C@]1(C)O,inactive,inactive,18.7 µM (active),inactive,inactive,inactive,–,inactive,–
O=C1NC(=O)C(=Cc2ccc(-c3ccc(F)cc3O)o2)S1,3.72 µM (active),14.8 µM (active),inactive,2.35 µM (active),–,2.96 µM (active),–,7.43 µM (active),–
CNC(=O)c1ccc2c(C(=Nc3cccc(CN(C)C)c3)c3ccccc3)c(O)[nH]c2c1,5.9 µM (active),18.7 µM (active),–,16.6 µM (active),14.8 µM (active),16.6 µM (active),16.6 µM (active),18.7 µM (active),–
O=C1C(CCC(O)c2ccc(F)cc2)C(c2ccc(O)cc2)N1c1ccc(F)cc1 (stereo unspecified),inactive,inactive,–,2.09 µM (active),inactive,3.32 µM (active),–,–,–
CCCCCOC(=O)Nc1nc(=O)n([C@@H]2O[C@H](C)[C@@H](O)C2O)cc1F (stereo partly specified),inactive,inactive,inactive,3.32 µM (active),–,2.64 µM (active),inactive,inactive,–
CNc1nc(-c2ccc3c(N)n[nH]c3c2)cc(N2C[C@@H](C(=O)NC3CCCCC3)CC[C@@H]2C)n1,0.0662 µM (active),23.5 µM (active),16.6 µM (active),20.9 µM (active),20.9 µM (active),5.9 µM (active),–,6.62 µM (active),–
CN1C(=O)C[C@H](C(=O)N[C@@H](Cc2cnc[nH]2)C(=O)N2CCC[C@@H]2C(N)=O)NC1=O,inactive,20.9 µM (active),inactive,10.5 µM (active),10.5 µM (active),10.5 µM (active),–,–,–
CC(=O)OCC(=O)[C@@]12OC(C)(C)O[C@H]1C[C@H]1[C@@H]3C[C@H](F)C4=CC(=O)C=C[C@]4(C)[C@@]3(F)[C@@H](O)C[C@@]12C,inactive,inactive,inactive,inactive,–,–,–,–,–
C=CC[N+]1([C@H]2C[C@H]3[C@@H]4CC[C@H]5C[C@H](O)[C@@H](N6CCOCC6)C[C@]5(C)[C@@H]4CC[C@]3(C)[C@H]2OC(C)=O)CCCC1,inactive,inactive,inactive,inactive,inactive,–,–,inactive,–
O=C1CCCC(=O)C1C(=O)c1ccc(C(F)(F)F)cc1[N+](=O)[O-],inactive,inactive,20.9 µM (active),inactive,inactive,–,–,inactive,–
CCc1cccc(CC)c1NC(=O)N1Cc2[nH]nc(NC(=O)c3ccc(N4CCN(C)CC4)cc3)c2C1,10.5 µM (active),0.833 µM (active),–,8.33 µM (active),0.935 µM (active),5.9 µM (active),0.743 µM (active),20.9 µM (active),2.64 µM (active)
C=CCc1cccc(C=NNC(=O)CN2CCN(Cc3ccccc3)CC2)c1O,14.8 µM (active),20.9 µM (active),8.33 µM (active),9.35 µM (active),10.5 µM (active),7.43 µM (active),20.9 µM (active),20.9 µM (active),–
CC=C1C2C=C(C)CC1(N)c1ccc(=O)[nH]c1C2 (stereo unspecified),inactive,inactive,inactive,inactive,inactive,–,–,inactive,–
CC(=O)NCCC(=O)N[C@@H](CCC(N)=O)C(=O)N[C@@H](CO)C(=O)N[C@@H](CCC(N)=O)C(=O)N[C@@H](CCC(N)=O)C(=O)N[C@H](C(=O)N[C@@H](Cc1ccccc1)C(=O)N[C@]1(C)CCCCCCC=CCCC[C@@](C)(C(=O)N[C@@H](CCC(N)=O)C(=O)N[C@@H](CC(N)=O)C(N)=O)NC(=O)[C@H](CC(C)C)NC(=O)[C@H](CC(C)C)NC(=O)[C@@H](CCCNC(=N)N)NC(=O)[C@H](Cc2c[nH]c3ccccc23)NC(=O)[C@H](CC(C)C)NC(=O)[C@H](CC(N)=O)NC1=O)[C@H](C)O,20.9 µM (active),26.4 µM (active),–,–,–,–,–,20.9 µM (active),16.6 µM (active)

# — PubChem BioAssay (NCATS)
